Laboratory results as given in ChEMBL document CHEMBL3988442, “University of Dundee, Small-Polar-MMV Screening Library” (2021).
Out of some 48,000 compounds screened, about 13,000 (27%) showed an effect of 50% or more. This is one part of the list.

Tested on: Wolbachia pipientis
Assay: Anti-Wolbachia Cell-Based Screen
Assay type: functional
Set-up: scale not given: in the data most compounds retested in dose-response had high values
Details: 5 µM

Compound | Percent Effect
COc1cccc(CNC(=O)N2CCN(Cc3cc(C)on3)CC2)c1 | -11.4%
O=S(=O)(NCCCn1ccc2ccccc21)N1CCCCC1 | -18.64%
CN1CCOCC12CCN(c1ccc(C#N)cc1)CC2.O=C(O)C(F)(F)F | -6.092%
COc1ccccc1OCCC(=O)N1CCCC1Cn1cccn1 (configuration not stated) | 114.3%
CCCc1nnc(NC(C)c2ccc(F)cc2)o1 (configuration not stated) | -29.12%
CN1CC[C@H]2[C@H](C[C@@H](Cn3cncn3)N2c2nccs2)C1 | -5.255%
COc1cccc(NC(=O)NCC(O)c2ccc(F)cc2F)c1 (configuration not stated) | 109.6%
CC(C)N1CCCC2(CCN(C(=O)COCC(F)(F)C(F)F)C2)C1=O (configuration not stated) | -9.489%
c1ccc(-c2noc(CN3CCOC(Cn4cccn4)C3)n2)nc1 (configuration not stated) | 10.47%
CSCc1cc(F)ccc1CNCc1ncc[nH]1 | 108.7%
CNC(=O)CN1CCO[C@H]2CN(CC3CCOC3)C[C@H]21.O=C(O)C(F)(F)F.O=C(O)C(F)(F)F (some centres not stated) | 19.99%
O=C(N1CCCC1)N1Cc2nccn2CC(COc2cccnc2)C1.O=C(O)C(F)(F)F (configuration not stated) | 96.45%
CNC(=O)CN1CCC(OCc2ccc(Cl)c(Cl)c2)CC1 | 83.56%
NC(=O)C1(c2cnccn2)CCCN1Cc1cc2ccccc2o1 (configuration not stated) | -3.809%
Cc1nn(C)c(Cl)c1C1CCCN1CC(=O)NCc1ccco1 (configuration not stated) | 93.09%
CC(C)c1n[nH]c(C(=O)Nc2cc[nH]n2)c1Br | -7.047%
Cc1c(C)n(CC(O)CN2CCC(O)CC2)c2c(Cl)cccc12 (configuration not stated) | 9.661%
Cc1nc2cc(O)nn2c(C)c1CCC(=O)N(C)Cc1ccccc1 | 86.37%
CC(C)c1cc(NC(=O)c2cccnc2)[nH]n1 | 108.7%
c1ccc(C2CCCN2C2CSCCSC2)nc1 (configuration not stated) | 20.29%
COc1ccc(S(=O)(=O)NC2(CC(N)=O)CCC2)cc1 | 1.65%
CCc1nc(N)sc1C(=O)N1CCCC(CCc2ccccc2C)C1 (configuration not stated) | 1.755%
CCc1nc(C2CCCN(C(=O)c3ccncc3)C2)no1 (configuration not stated) | 123.6%
Cc1nn(C)c(C)c1C1CCCN1C(=O)CCc1ccco1 (configuration not stated) | 103%
COCc1noc(Cn2c(=O)[nH]c3ccccc32)n1 | 93.82%
CC(=O)N1CCN(Cc2ccc(F)c(C(F)(F)F)c2)CC(O)C1 (configuration not stated) | -17.39%

Compound | Percent Effect
Cc1nc(CCC(N)=O)cc(C2CCCN2S(C)(=O)=O)n1 (configuration not stated) | 118%
CN1CC(c2ccccc2)CC12CCN(C(=O)c1cncc(Cl)c1)CC2 (configuration not stated) | 1.146%
CC(C)O[C@H]1CN(C(=O)CCN2CCCCO2)C[C@@H]1O | -9.995%
C[C@H](NC(=O)Cc1csc(-c2cccc(Cl)c2)n1)C(=O)O | 100.7%
COc1ccc(C(=O)N2CCN(C(=O)c3csc(C(C)C)n3)CC2)cc1 | -4.051%
O=C1CCCN1c1cccc(CNCc2cc(F)ccc2F)c1 | -5.013%
CC(=O)N1CCCCC1c1nc2c(c(N3CCCCC3)n1)CN(C)CC2 (configuration not stated) | -9.745%
CCn1cnnc1C1CCN(C(=O)C(OC)c2ccccc2)CC1 (configuration not stated) | -2.664%
Cc1ccc(NC(=O)NCCCc2n[nH]c(N)c2C#N)cc1 | 1.349%
CN1C[C@@H](C(=O)N2CCCOCC2)[C@@]2(CCc3ccccc3C(=O)N2)C1 | -5.089%
Cc1ccc(OC2(C(=O)O)CCN(C(=O)c3ccccc3F)CC2)cn1 | -3.687%
Cc1nc[nH]c1CN(Cc1ccccc1F)C1CC(C)(C)NC(C)(C)C1.O=C(O)CC(O)(CC(=O)O)C(=O)O | 111.6%
N[C@H]1CN(C(=O)CCC(F)(F)F)C[C@@H]1c1ccccc1 | 7.576%
CCOCCN1CCN(CC(=O)NC2(C#N)CCCC2)CC1C (configuration not stated) | 0.8038%
Cc1c(Cl)cccc1S(=O)(=O)NCC(O)c1cccn1C (configuration not stated) | 9.208%
O=C(CCNCc1cccc2c1OCCCO2)NC1CCCC1 | -1.594%
Cc1ccc(Sc2ccc(CN3CCC4(CCCNC4=O)C3)o2)cc1 (configuration not stated) | 5.94%
O=C(O)C(F)(F)F.O=C([C@H]1COC[C@H]2CN(CC3CCCC3)C[C@H]21)N1CCOCC1 | -19.66%
COc1cc(CNC(=O)C(C)SC)cc(Br)c1OC (configuration not stated) | 11.13%
COC(=O)CCN(CC1CCOC1)C1CC1 (configuration not stated) | -6.747%
Cc1ncsc1CN1C[C@@H]2CCCO[C@@H]2[C@H](N(C)C(C)C)C1.O=C(O)C(F)(F)F.O=C(O)C(F)(F)F | -15.14%
CN(CCOc1ccccc1Cl)S(=O)(=O)N1CCOCC1 | -15.33%
Cn1ccnc1-c1ccc(NCC2COc3ccccc3O2)nn1 (configuration not stated) | -1.636%
Cc1cc(NC(=O)CNc2cccc(OC(F)F)c2C)n(C)n1 | -2.043%
CC(NCc1ccccc1Cl)c1ccc2[nH]c(=O)[nH]c2c1 (configuration not stated) | 97.6%
Cc1ccc(C)c(CS(=O)(=O)Cc2ccn(C)c(=O)c2)c1 | 17.59%

Compound | Percent Effect
Cc1ccc(NC(=O)c2ccc(=O)n(CC(=O)Nc3nccs3)n2)cc1 | 101.8%
Cc1cc(C)n(-c2ccc(C(=O)NCc3cncn3CC(C)C)cc2)n1 | -4.296%
Cc1cccc(CN2Cc3[nH]nc(COCc4nccs4)c3C2)n1.O=C(O)C(F)(F)F | -5.307%
NC(=O)c1cccc(CCNCc2cccs2)c1 | 0.5417%
Cc1nccn1[C@@H]1CC[C@@H](NC(=O)Cn2c(C)nc3ccccc32)[C@H]1O | 99.52%
CN1CCC2(CC1)CC(NC(=O)c1csnn1)c1ccccc1O2.O=C(O)C(F)(F)F (configuration not stated) | -8.669%
O=C(c1cnccn1)N1CCn2cnc(COCC3CC3)c2C1 | -16.54%
Cc1cc(C)n(C2CCCN(C(=O)c3ccc(NC4CC4)nc3)C2)n1 (configuration not stated) | -9.75%
Cc1ncc2c(n1)CN(CC(=O)Nc1cc(C)on1)CC2 | 138%
O=C(O)C(F)(F)F.O=C(c1ncccn1)N1CC[C@H]2OCC[C@@]2(COc2ccccn2)C1 | -10.25%
Cc1ccc(C)c(N2CCN(CC3(O)CCNC3)CC2)c1 (configuration not stated) | -4.262%
CN1CCCC(N(C)C(=O)c2ccc(NC(=O)c3ccc[nH]3)cc2)C1 (configuration not stated) | -8.212%
COC[C@]12COC[C@H]1CN(C(=O)C1CCSCC1)C2 | -5.007%
Cn1cc(CN2CCC3(CC2)CC(c2ccncc2)C(=O)N3)cn1.O=C(O)C(F)(F)F.O=C(O)C(F)(F)F (configuration not stated) | 4.796%
CC(=O)Nc1cccc(CNC(=O)N(C)Cc2ccccc2)c1 | -8.333%
CC(=O)c1cccc(-c2nc3c([nH]2)CCNC3)c1F | -6.254%
CCSc1ncc(CN2C[C@H]3CC[C@@H]2CN(C2CCOCC2)C3)cn1 | 15.93%
CC(C)CC(=O)N1CCCC1c1nccnc1Nc1ncccn1 (configuration not stated) | 105.7%
CCc1nc(CN2CCN(C(=O)c3cc(C)nn3C)CC2)cs1 | -4.839%
CN(Cc1nnc(C2CC2)n1C)C1CCN(Cc2ccc(F)cc2)C1 (configuration not stated) | 5.91%
Cc1cccc(OCCC(=O)NCC(C)(C)C(N)=O)c1 | -9.486%
COc1cc(C(C)=O)ccc1SCC(=O)Nc1cccc(C)n1 | 6.413%
FC(F)(F)CN1CCC(CCNc2ncccn2)CC1 | -5.19%
O[C@@]1(CNCCOc2ccccc2)CCCN2CCCC[C@@H]21 | -8.201%
O=C(NS(=O)(=O)c1ccccc1)c1ccccc1F | -14.83%
Cc1cnn(CC2CCCCN2C(=O)c2ccc3c(c2)COC3)c1 (configuration not stated) | 117.5%

Compound | Percent Effect
Cc1cc(CN(C)C(=O)NCc2ccco2)no1 | 6.91%
CCc1n[nH]c(C2CN(C(=O)c3cnc(C)cn3)CCO2)n1 (configuration not stated) | 99.84%
Cl.c1cc(CNCc2ccc3c(c2)CCO3)cc(N2CCOCC2)n1 | -6.468%
CN1CCC(c2cnc(NCc3nccn3C)cn2)CC1 | 131.5%
Cc1ccccc1CS(=O)(=O)CC(=O)N(C)Cc1cccc(F)c1 | -33.07%
Cc1cnn(CC2CCCN2C(=O)c2cc3ccccc3[nH]c2=O)c1 (configuration not stated) | -0.3129%
CCOCC(O)CN1CCN(C(=O)c2cc(C)ccc2OC)CC1 (configuration not stated) | 91.25%
CN(Cc1cncnc1)[C@@H]1CN(C(=O)C2CC2)[C@@H]2CCCO[C@H]12.O=C(O)C(F)(F)F | 103.9%
Cc1cnn(CC2CCCCN2C(=O)Cc2c(C)noc2C)c1 (configuration not stated) | 117.3%
CC(C)Nc1ncccc1C(=O)NC1CC(=O)N(CC(F)(F)F)C1 (configuration not stated) | 5.646%
O=C(O)C(F)(F)F.O=C(c1cccs1)N1CCC[C@]2(C[C@@H](OCc3ccncc3)CO2)C1 | -0.9808%
CN(C)C(=O)CCc1cncc(C2CCCN2Cc2ccccn2)n1 (configuration not stated) | 97.92%
O=C(O)C1(n2cccn2)CCN(Cc2nc(-c3ccccc3)no2)CC1 | -13.7%
CC(C)N(C)CCNC(=O)N(C)CC1CCOCC1 | -11.44%
Cc1nc(COC[C@H]2CC[C@H]3[C@H](CCN3C(N)=O)O2)cs1 | -9.234%
CC(C)c1cc(N2CCC(N)CC2)n2nccc2n1 | -3.508%
CC(C)c1cc(NCC2(CO)CCCC2)ncn1 | 7.781%
Cc1nc(CSCCC(=O)NCC(=O)NC(C)C)cs1 | 3.002%
COc1ccc(C)cc1CCNS(C)(=O)=O | 4.512%
Cc1cc(C(=O)N2CCC3(CC(=O)NC3=O)C2)c(-c2ccccc2)o1 (configuration not stated) | 0.657%
CC(C)C(=O)N1CCC(n2nc(-c3ccco3)ccc2=O)CC1 | 101.9%
OCc1cn(CC2CCN(C3CCSC3)CC2)nn1 (configuration not stated) | -25.36%
CS(=O)(=O)NCc1cc2n(n1)CCCN(Cc1ccc(Cl)s1)C2 | 7.385%
CC(C)(NCC(=O)NCCC#N)c1ccc2c(c1)OCCO2 | 4.777%
